SMILES strings stand for the structures. Compounds without any hit were thinned out: in the full panel of roughly 83,000, 20% have a hit.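 Single-concentration screen, 48 h exposure, 96-well plates. Endpoint: percent growth. Below 10 = active.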 A number with no mark means an inactive call. Active and inactive are the calls of the source.

The subject of this assay is KM12 colon. Description: NCI-60 one-dose screen, 48 h (100 = growth as untreated, 0 = no growth, -100 = all killed). The conditions noted are these: 10 µM unless noted.
For `CC(=O)Nc1nc(C(=O)N2N=C(C)/C(=C/c3cccs3)C2=O)cs1`, the growth was 110%.

On to `C=C1C(=O)O[C@H]2[C@H]1CC/C(COC(=O)NCCc1ccc(Br)cc1)=C\CC[C@@]1(C)O[C@@H]21`, for which the growth was 55.4%.

As to `CCCCCCCCCCCCNC(=S)N/N=C/c1ccc(Cl)c(Cl)c1`, the growth was 102%.

Take `CCCCCCCCCCCCCCCCC(Br)C(=O)O` (stereo not drawn): the growth was 111%.

`CCN(Cc1ccc(CN(CC)C(=O)C(Cl)(Cl)Cl)cc1)C(=O)C(Cl)(Cl)Cl`: the growth was 81.5%.

Turning to `CS(=O)(=O)N(c1cc(-c2ccc3ncnc(Nc4cccc(Cl)c4)c3c2)cnc1Cl)S(C)(=O)=O`, the growth was 21.3%.

Turning to `COc1cc(C(=O)/C=C/c2cc(C(=O)c3cc(OC)c(OC)c(OC)c3)ccc2OC)ccc1N`, the growth is -57.2% (active).

In the case of `CCCCCCCCCCC/C=C\C[C@H](O)C/C=C1/C(=O)C=C[C@@H]1C/C=C\CCCC(=O)OC`, the growth was -48.5% (active).

Regarding `O=S(=O)(NCCCNc1cc(-c2cn(-c3ccccc3)nc2-c2cccc(O)c2)ccn1)c1ccc(Cl)cc1`, the growth was 12.5%.

As for `CC(=O)/C=C/c1cc2cc(Cl)ccc2[nH]c1=O`, the growth is 60%.

Turning to `CC(=O)Nc1nc(C(=O)N2N=C(C)/C(=C/c3ccccc3)C2=O)cs1`, the growth is 102%.

`COC(=O)CCCCN=Cc1c(O)c(O)c(C(C)C)c2cc(C)c(-c3c(C)cc4c(C(C)C)c(O)c(O)c(C=NCCCCC(=O)OC)c4c3O)c(O)c12`: the growth is 16.1%.

For the compound `COc1cccc(C2CC(=O)Nc3c2c(C)nn3-c2nc3ccccc3[nH]2)c1OC` (stereo not drawn), the growth was 67.9%.

With `O=c1[nH]c(-c2cn(-c3ccc(Cl)cc3)nn2)nc2ccccc12`, the growth was 84.7%.

Take `Cc1ccc(OCCn2c(C)nn(-c3ccc(Cl)cc3)c2=O)cc1`: the growth was 117%.

For `O=C(COc1ccccc1)N1N=C(c2ccc(Cl)cc2)CC1c1c[nH]c2ccccc12` (stereo not drawn), the growth was 74.1%.

As for `COc1cc(OC)cc(-c2n[nH]nc2-c2ccc3c(c2)OCO3)c1`, the growth was 25.1%.

Turning to `COC(=O)CC/C(C)=N\Nc1ccc([N+](=O)[O-])cc1`, the growth was 24.3%.

Consider `O=C(O)C(=Cc1c2ccccc2cc2ccccc12)C(=O)O`, for which the growth is 109%.

In the case of `Clc1ccc(/C=C/c2nc(N3CCOCC3)c3nc(Cl)c(Cl)cc3n2)cc1`, the growth was 114%.

On to `COc1cc(OC)c(C(=O)/C=C/c2cccc(C#N)c2)c(OC)c1`, for which the growth is 6.41% (active).

Regarding `CCCC(C(=O)OCC)C(C)OC(=O)OCC` (stereo not drawn), the growth is 101%.

In the case of `CCN(CC)CCSc1c2ccc(Cl)cc2nc2ccc(OC)cc12`, the growth is 99.1%.

Take `Cc1nn(-c2ccc(Cl)cc2)c(=O)n1CCOc1ccccc1Cl`: the growth was 101%.

In the case of `COc1ccc(S(=O)(=O)N2CCN(c3cc4c(cc3F)c(=O)c(C(=O)O)cn4C3CC3)CC2)c(OC)c1`, the growth is 91.1%.

As to `CCOC(=O)C1=C(C)NC(=O)NC1c1ccc(OCC(=O)N/N=C/c2ccc(Cl)cc2)cc1` (stereo not drawn), the growth is 96.3%.

Take `CCOC(=O)c1cc(/C(=N\O)c2cc(OC)c(OC)c(OC)c2)n2c(C)cccc12`: the growth is 27.9%.

With `C=CCOc1cccc(/C=C/C(=O)c2sc(Nc3cccnc3)nc2C)c1`, the growth was 24%.

With `CN1CCN(c2ccc3cc(-c4nc5ccccc5[nH]4)c(=O)oc3c2)CC1`, the growth is 90%.

Consider `O=C(/C=C/CN1CCOCC1)Nc1cc2c(Nc3cccc(Cl)c3F)ncnc2cc1OCCOC(F)F`, for which the growth was 90.2%.

For `O=Nc1c(-c2c(O)[nH]c3ccc([N+](=O)[O-])cc23)[nH]c2ccc(O)cc12`, the growth was -33% (active).

Take `COC(=O)c1ccc(C)cc1`: the growth is 108%.

Turning to `COc1ccc(/C=C/c2nc(N3CCOCC3)c3cc(F)c(F)cc3n2)cc1OC`, the growth was 28.1%.

With `Cc1ccc2c(c1)ncn2-c1ncnc2c1CC(C)c1ccccc1N2C` (stereo not drawn), the growth was 10.5%.

For `COc1ccc(S(=O)(=O)NCCNc2nccc(-c3c(-c4ccccc4)nc4sccn34)n2)cc1`, the growth is 9.45% (active).

With `CCCCC[C@@H]1Cc2cc(O)c(C(=O)O)c3c2[C@H](C[C@@]2(CCCO2)O3)O1`, the growth is 118%.

Take `O=C(Nc1ccc(Br)c(Cl)c1)c1cc(F)ccc1O`: the growth was 2.98% (active).

With `Cc1ccc2nc(-c3c(N)n[nH]c3CCCO)[nH]c(=O)c2c1`, the growth was 111%.

These data come from PubChem BioAssay (NCI).
